Broadly, the cell viability is a read-out of living cells in per cent, often relative to untreated cells.

From the supplement of paper PMC11150407 come the findings set out here.

Out of some 3,000 compounds screened, about 45 (2%) showed an effect of 50% or more. The list comes from a sample in which strong results are over-represented; it also holds similar structures and randomly drawn compounds.

For this experiment, the system named is MOLM1 and UCSD/AML1 (averaged). The experiment in a line: cell viability relative to DMSO control (POC); higher = less growth inhibition. As to conditions: 1 µM; 72 h. The procedure: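 Primary viability screen in the 3q26 EVI1-high AML cell lines MOLM1 and UCSD/AML1, compounds at 1 uM for 72 h. ATP CellTiter-Glo read-out given as percent viable over DMSO control (POC), averaged over duplicates. This mapping covers the TimTec NDL-3000 natural derivative library, whose compounds are identified by TimTec catalogue codes (ST...).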
Take `COc1cc(C(=O)Nc2ccc3ncn(C)c3c2)cc(OC)c1OC`: the cell viability was 93.9%. To `COc1cc(OC)c(C(=O)/C=C/c2ccc(O)cc2)c(OC)c1` belongs 100%. Take `CCN(CC)c1ccc2[nH]c3c(C(N)=O)cc(=O)c(=O)c=3oc2c1`: the cell viability is 3.99%. As for `CCOc1ccc(-c2nc(CSc3nc4c(=O)[nH]cnc4n3C)c(C)o2)cc1OC`, the figure is 118%; as for `O=c1cc(-c2ccccc2Br)oc2ccc(Cl)cc12`, 110%; as for `CCOC(=O)c1ccc2[nH]c(=O)c(C)c(O)c2c1`, 108%. As for `O=c1ccoc2ccccc12`, the figure is 93.1%; as for `COc1ccc(/C=C2\Oc3ccc(Br)cc3C2=O)cc1`, 97.7%; as for `CCOC(=O)CCc1n[nH]c(=O)[nH]c1=O`, 88.1%. On to `CCOC(=O)c1c(C)n(-c2ccccc2)c2cc(Br)c(OC)cc12`, for which the cell viability is 110%. Take `COc1ccc(C(=O)/C=C2\C(=O)Nc3ccccc32)cc1OC`: the cell viability is 52.3%. As for `COc1cc(C2C(C#N)=C(N)Oc3n[nH]c(C)c32)ccc1O` (stereo not drawn), the cell viability was found to be 110%. To `O=c1cc(-c2ccc(Br)cc2)oc2ccc(Cl)cc12` belongs 96%; to `CCOC(=O)c1ccc2[nH]c(-c3ccccc3)cc(=O)c2c1`, 7.45%. Take `O=C(CSc1nc2c(=O)[nH]cnc2n1-c1ccccc1)NC1CCCC1`: the cell viability is 91.7%.

With `Cc1ccc(-c2cc(=O)c3ccccc3o2)cc1`, the cell viability amounted to 92.3%. As for `CC(=O)OCC1OC(OC(C)=O)C(OC(C)=O)C(OC(C)=O)C1OC(C)=O` (stereo not drawn), the figure is 109%.

Turning to `COc1ccc(/C=C/C(=O)c2ccccc2)cc1COc1ccc([N+](=O)[O-])cc1`, the cell viability stood at 101%.

For `Cc1[nH]c2ccccc2c1CCNC(=O)c1ccc(=O)[nH]c1`, the cell viability amounted to 96.3%. To `Cc1ccc2c(O)c([N+](=O)[O-])c(=O)oc2c1` belongs 103%; to `O=c1[nH]c(=O)n(C2CC(O)C(CO)O2)cc1C(F)(F)F` (stereo not drawn), 29.6%; to `O=C(CSc1nc2ccccc2c(=O)[nH]1)NCc1ccccc1Cl`, 107%. As for `COc1ccc2[nH]cc(CCNC(=O)c3nn(-c4ccccc4)nc3C)c2c1`, the figure is 107%. As for `CC(C)c1ccc(NC(=O)Cn2c(=O)cc(C(=O)N3CCc4ccccc4C3)c3ccccc32)cc1`, the figure is 97.1%; as for `C=C(C)C1CCC2(C)CCC3(C)C(CCC4C5(C)CCC(OC(C)=O)C(C)(C)C5CCC43C)C12` (stereo not drawn), 102%; as for `COc1cc(C(=O)Nc2ccc(C(F)(F)F)cc2)cc(OC)c1OC`, 93.8%. For the molecule `CCn1c2ccccc2c2cc(/C=N/NC(=O)c3cc(OC)c(OC)c(OC)c3)ccc21`, the cell viability was found to be 10.7%. As for `COc1cccc(C=Nc2ccc3cc4ccc(N=Cc5cccc(OC)c5O)cc4nc3c2)c1O`, the figure is 2.39%. To `COC(=O)c1ccc2c(c1)C(=O)/C(=C/c1ccc(O)c(OC)c1)O2` belongs 84.6%; to `NC(=O)CC1CCCCN1` (stereo not drawn), 126%; to `CC1CCc2nc(S[C@H]3CC(=O)[C@@H]4OC[C@H]3O4)nc(C(F)(F)F)c2C1` (stereo partly drawn), 39.9%. As to `CC(C)(C)c1ccc(C(=O)NCC(=O)O)cc1`, the cell viability amounted to 95.9%. For the molecule `Cc1ccc(NC(=O)CN2C(=O)S/C(=C/c3cc4c(cc3Cl)OCO4)C2=O)cc1`, the cell viability was determined as 92%.

With `COc1cc(C(=O)NCc2ccc3c(c2)OCO3)c(Br)c(OC)c1OC`, the cell viability turned out to be 105%.

As for `Cc1ccc(OCCSc2ncnc3nc[nH]c23)cc1`, the cell viability is 92.7%. To `COc1cc(OC)c(C(=O)/C=C/c2ccccc2)c(OC)c1` belongs 33%; to `C=CCN(C(=O)CSc1nc2ccccc2c(=O)[nH]1)c1ccccc1`, 88.4%; to `Cc1cc(=O)[nH]c(SCC(=O)Nc2cccc(C)c2C)n1`, 114%. As for `COc1ccc(C2c3[nH]c4ccccc4c3CCN2C(=O)/C=C/c2ccc(OC)c(OC)c2)cc1` (stereo not drawn), the figure is 81.9%. As for `CCOC(=O)c1ccc2nc3c(=O)[nH]c(=O)nc-3n(CCc3ccc(OC)c(OC)c3)c2c1`, the figure is 99.7%. With `COc1cc(/C=C/C(=O)c2ccc(C(=O)/C=C/c3cc(OC)c(OC)c(OC)c3)cc2)cc(OC)c1OC`, the cell viability turned out to be 106%. Consider `COc1cc(C(=O)N2CCN(C(=O)c3cccc(Cl)c3)CC2)cc(OC)c1OC`, for which the cell viability amounted to 102%.

Take `O=C(N/N=C/c1cc(N=Nc2cccc(C(F)(F)F)c2)ccc1O)c1ccc2c(c1)OCO2`: the cell viability turned out to be 21.3%.

Turning to `Cc1ccc(-n2c(SCc3cccc(Cl)c3)nc3c(=O)[nH]cnc32)cc1`, the cell viability was 114%.

As to `N#CC1=C(N)Oc2cc(O)ccc2C1c1ccccc1` (stereo not drawn), the cell viability worked out at 104%. Take `C=CCN(C(=O)CSc1nc2c(=O)[nH]cnc2n1-c1ccccc1)c1ccccc1`: the cell viability amounted to 98%.

For the molecule `COc1cc(C(=O)N2CCCc3cccc(OCCNC(C)=O)c32)cc(OC)c1OC`, the cell viability amounted to 98.7%. With `COCCOC(=O)c1c(C)n(CCOC23CC4CC(CC(C4)C2)C3)c2c1cc(O)c1ccccc12`, the cell viability was determined as 81.2%. As for `COc1ccc(-c2cc(-c3ccc4c(c3)OCO4)[nH]c(=O)c2C#N)cc1`, the figure is 97.1%; as for `Cn1c(SCc2ccc(Cl)cc2)nc2c(=O)[nH]cnc21`, 90%.

For `COc1ccc(C2c3[nH]c4ccccc4c3CCN2CC(=O)Nc2ccc(C)cc2)cc1` (stereo not drawn), the cell viability was determined as 87.2%. As for `COC(=O)C1=C(C)NC2=C(C(=O)CCC2)C1c1cc(OC)c(OC)c(OC)c1` (stereo not drawn), the figure is 94.9%. As for `CCOC(=O)c1ccc2[nH]c(=O)c(Cc3ccccc3)c(O)c2c1`, the figure is 97.9%. As for `COc1ccc(C=O)cc1COc1ccc2c(c1)CCC2`, the figure is 47.2%.

With `COc1ccc(NC(=O)CSc2nc3c(=O)[nH]cnc3n2-c2ccc(C)cc2)c(OC)c1`, the cell viability was 102%. For the molecule `CCc1ccc(-c2cc(-c3cc(OC)c(OC)c(OC)c3)[nH]c(=O)c2C#N)cc1`, the cell viability was found to be 96.9%.

`Cc1ccc2occ(C)c(=O)c2c1`: the cell viability came to 98.5%. As for `COc1ccc(C(=O)N2CCCc3cccc(OC)c32)cc1OC`, the figure is 90.1%; as for `CN(C)c1ccc2cc3ccc(=[N+](C)C)cc-3oc2c1`, 3.15%; as for `O=C(N/N=C\c1cc(Br)cc(Br)c1OC(=O)c1cccc(F)c1)c1ccc2c(c1)OCO2`, 64.1%. In the case of `COc1ccc(C(=O)CC2(O)C(=O)N(Cc3cccc4ccccc34)c3ccccc32)cc1OC` (stereo not drawn), the cell viability came to 97.5%.

As for `Cc1ccc(N2C3=C(C(=O)CC(C)(C)C3)C(c3ccc(O)cc3)C3=C2CC(C)(C)CC3=O)cc1`, the cell viability was found to be 89.8%. To `COc1ccc(C2c3[nH]c4ccccc4c3CCN2C(=O)/C=C/c2cc(OC)c(OC)c(OC)c2)cc1` (stereo not drawn) belongs 32.6%.
